High-throughput results from PubChem BioAssay.
Anthrax LF prot = blocks Bacillus anthracis lethal factor protease | multiplex microsphere protease cleavage assay, LF | P15917 | inhibition, % at 10 µM | hit rate 0.12% among 360,000; further: plate controls were buffer without enzyme for full effect and enzyme alone for no effect
BoNT A protease = BoNT A light chain protease inhibition; multiplex microsphere protease substrate cleavage, flow cytometry; inhibition, % at 10 µM; hit rate 0.17% among 360,000; further: plate controls were buffer without enzyme for full effect and enzyme alone for no effect
BoNT-F LC inh = inhibitors of Botulinum neurotoxin F light chain protease. inhibition, % at 10 µM. Multiplex microsphere protease cleavage assay, flow cytometry. AID 588497. hit rate 0.22% among 360,000; in the data active means inhibition above about 35%, passing the limit was not always enough; inconclusive means no clear call, values can overlap the other calls; further: plate controls were buffer without enzyme for full effect and enzyme alone for no effect
MazEF act = MazEF (E. coli) toxin RNase activation. FAM/BHQ RNA-DNA oligo cleavage fluorescence, 5 h. hit rate 0.32% among 350,000. activation, % at 20 µM. P0AE70. AID 504720; in the data active means activation above about 50%
Autofluor counter = counter-screen for toxin protease inhibitors: compound fluorescence; fluorescence intensity (test concentration not listed); hit rate 3.1% among 360,000; compound autofluorescence counterscreen, microsphere flow cytometry; stronger effect = higher value; in the data active means fluorescence intensity above about 16000; inconclusive means no clear call, values can overlap the other calls
Active calls of the source: *; ? = inconclusive; / = no result shown. Rows were chosen to be rich in hits. Some 3.7% of all compounds tested hit in one or more screens of this group. Unless noted, no stated cut-off is given here; in the data, active means inhibition above about 30%; inconclusive means no clear call, values can overlap the other calls; inactive means below that.

SMILES	Anthrax LF prot	BoNT A protease	BoNT-F LC inh	MazEF act	Autofluor counter
CCCNC(=O)C1(C)CCCN(C(=O)c2ccc(F)cc2Cl)C1 (stereo not drawn)	-1.4	0.2	-3.3	/	3954
CCOc1ccccc1NC(=O)COC(=O)c1c[nH]c2ccccc12	4.5	-0.2	?	2.4	?
CC(=O)c1c(C)[nH]c(C(=O)OCC(=O)N2CCN(c3ccccc3)CC2)c1C	-4.9	0.1	-0.6	3.4	3622
CSc1ccccc1NC(=S)Nc1ccccc1C(F)(F)F	-1.3	0.5	0.6	-13.3	19907*
C[C@H](NC(=O)c1nc[nH]c1C(=O)N(C)CCO)c1ccccc1	-7.1	0.6	-5.4	/	4448
COc1ccccc1-c1cnc(C(O)c2ccc(C(C)(C)C)cc2)[nH]1 (stereo not drawn)	-1.1	0.0	-8.2	/	3545
COc1ccc(OC)c(-c2cc(C(=O)Nc3c(C)nn(Cc4ccccc4)c3C)no2)c1	-2.4	-0.6	-3.6	-0.2	11097
O=C(Oc1ccc2c(c1)OCO2)c1ccc(Br)c(S(=O)(=O)N2CCOCC2)c1	-2.3	?	-2.3	-4.1	23166*
CC/C(O)=C(\C#N)c1nnc2n1CCCCC2	0.1	1.3	1.1	7.5	20206*
Cc1[nH]nc(N=CC2=C(O)CC(c3ccco3)CC2=O)c1-c1ccc(Cl)cc1 (stereo not drawn)	-0.6	-3.4	-3.6	-10.5	23437*
Cc1cc2n(n1)SC(Nc1ccc(F)c(Cl)c1)N2 (stereo not drawn)	0.6	?	-3.8	-7.0	20632*
COc1ccc(Nc2nc(-c3c(C)nc4ncccn34)cs2)cc1	-2.4	-1.4	-6.4	2.2	2506
Cc1ccccc1NC(=O)Cn1nnc(-c2ccc(N3CCOCC3)cc2)n1	-6.4	?	-3.5	1.5	22327*
CCN(CC)C(=O)c1cccc(-c2ccc(OC)cc2)c1	-0.7	0.9	0.0	4.4	21818*
COC(=O)COC(=O)c1ccc(-n2nnnc2SC)cc1	-2.3	0.9	5.7	-3.3	22577*
CC(C)(C)OC(=O)N1CC=C2C(C#N)=C(N)C(C#N)(C#N)[C@H](c3cccnc3)[C@H]2C1	-0.1	1.0	6.2	124.8*	10291
NC1=NC2(CCCCC2)N(c2cccc(Cl)c2)C(N)=N1	-0.6	-1.4	-3.3	0.8	16971*
C=CCn1c(CCNC(=O)c2cccs2)nnc1SCC(=O)Nc1cccc(Cl)c1C	0.7	?	-2.8	8.5	20193*
O=C(Nc1ccc2c(c1)OCCO2)c1ccc(Br)c(S(=O)(=O)N2CCOCC2)c1	-5.9	0.0	-6.5	0.6	2496
CCCCCCOc1ccc(CN2CCN(C)CC2)cc1	-2.0	?	-4.0	8.5	24568*
CC(C)(C)NC(=O)CSc1nc2ccc(Nc3nc(N4CCOCC4)nc(N4CCOCC4)n3)cc2s1	-2.3	-0.2	2.4	4.1	2655
COCC(C)n1c(COc2ccccc2F)nnc1SCC(=O)Nc1oc(C)c2c(C)n[nH]c(=O)c12 (stereo not drawn)	-1.2	-1.9	-0.7	7.2	?
CN(C)CCNC(=S)NC1CCCCC1	-1.9	0.3	-2.5	4.1	5795
OC[C@@H]1CN(Cc2ccco2)C[C@H](n2cnc3c(N4CCN(c5ccccc5)CC4)ncnc32)O1	1.9	-0.4	-5.6	/	3996
CCN(CC)c1c(C)nc2ccc(C(=O)Nc3cc(-c4ccccc4)ccc3OC)cn12	-12.1	0.0	-3.4	/	3607
SMILES	Anthrax LF prot	BoNT A protease	BoNT-F LC inh	MazEF act	Autofluor counter
O=C(O)CCCC(=O)Nc1ccc(Cl)cc1	0.3	1.4	-0.1	-4.2	3294
COC(=O)C1C(c2ccccc2)C(C(=O)N2CCOCC2)C1c1ccccc1 (stereo not drawn)	-2.2	?	-1.4	2.5	22025*
O=C1N(Cc2ccc(F)cc2Cl)c2ccccc2C12OCCCO2	-0.1	1.9	-1.4	-13.4	19128*
COC(=O)Cc1c(C)c2ccc(OCc3nn[nH]n3)c(C)c2oc1=O	-6.1	4.0	3.1	2.7	21317*
COC(=O)C1=C(C)N=C2SCCC(=O)N2C1c1ccc(OC(=O)c2ccco2)cc1 (stereo not drawn)	-5.9	-0.7	-1.9	3.0	2398
CC(/C=C/c1ccccc1)=N\Nc1nc(-c2ccccc2)cs1	-3.4	-2.7	-4.2	1.5	24306*
COc1cc(Cl)c(CNC[C@H]2O[C@@H](n3cnc4c(=O)[nH]c(N)nc43)[C@H](O)[C@@H]2O)c(Cl)c1O	-0.1	-0.6	-4.3	/	5492
O=S(=O)(NCc1ccc2c(c1)OCO2)c1ccc2oc3ccccc3c2c1	-0.8	-0.2	1.5	13.3	16406*
O=C(O)c1ccccc1Cc1ccc2c(c1)CCCC2	0.0	0.1	-4.2	-6.3	3637
COc1cc2cc(C(c3nnnn3C3CCCC3)N3CCc4ccccc43)c(=O)[nH]c2cc1OC (stereo not drawn)	0.0	5.8	5.1	2.5	19430*
COc1ccc(OCC(O)CNC2CCCC2)cc1 (stereo not drawn)	1.9	-0.9	-9.6	-25.4	3599
C/C(=N\O)c1ccc(N2C(=O)C3CC=C(Cl)CC3C2=O)cc1 (stereo not drawn)	-3.3	-1.6	-4.0	3.1	16899*
Cc1ccc(NC(=O)CSc2nc3ccccc3c3nc4ccccc4n23)cc1	-0.3	0.4	1.2	27.4	19179*
CC(C)(C)C(=O)Nc1nc(C2CCCN2S(=O)(=O)c2ccc(Cl)cc2)cs1 (stereo not drawn)	-3.2	-0.1	-2.9	50.5*	2844
